High-throughput results deposited in PubChem by National Center for Advancing Translational Sciences (NCATS).
TbPYK inhibitor: qHTS of Trypanosoma Brucei Inhibitors | AID 624173, 2012 | 410,000 tested, 0.12% active | TbPYK enzyme, Kinase-Glo Plus ATP luminescence, 45 min | pyruvate kinase (Trypanosoma brucei), Q57TT1 | Potency, µM (top dose mostly 76.8 µM), for inactives: at the highest dose activity, negative = inhibition, hits mostly inhibitors; also: potency is read from the fitted curve at half-maximal effect; % is scaled to controls: 0 for no effect and ±100 for the full control effect; nearly all actives have a fitted effect of over 50% in size
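Enzyme and substrate buffer are dispensed first and compound is pin-transferred. ADP at 130 uM final then starts the reaction, which runs 45 min at room temperature. Detection reagent is added for 10 min before luminescence is imaged.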
FBPA Giardia inh: qHTS Assay for Inhibitors of Fructose-1,6-bisphosphate Aldolase from Giardia Lamblia; A8B2U2; purified Giardia FBPA; Potency, µM (highest dose often 59.6 µM), for inactives: at the highest dose activity, negative = inhibition, most hits filed as inhibitors; 290,000 tested, 0.71% active; AID 2451, 2010; also: potency is read from the fitted curve at half-maximal effect; % is scaled to controls: 0 for no effect and ±100 for the full control effect; nearly all actives have a fitted effect of over 55% in size
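40 nM FBPA preincubated 10 min at RT with compound (up to 57.5 uM final), then substrate plus GAPDH/TPI/NAD/arsenate coupling and diaphorase/resazurin added. Fluorescence read after 20 min at RT, 525/598 nm.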
LmPK inhibitor: qHTS Assay for Inhibitors of Leishmania Mexicana Pyruvate Kinase (LmPK); Potency, µM (series often up to 57.5 µM), for the others: at the top dose activity change, negative = inhibition, usual class: inhibitors; purified LmPK, Kinase-Glo ATP luminescence, 1 h; AID 1721, 2009; 290,000 tested, 0.37% active; also: potency is read from the fitted curve at half-maximal effect; % is scaled to controls: 0 for no effect and ±100 for the full control effect
Target sequence (Q27686 whole entry, looked up): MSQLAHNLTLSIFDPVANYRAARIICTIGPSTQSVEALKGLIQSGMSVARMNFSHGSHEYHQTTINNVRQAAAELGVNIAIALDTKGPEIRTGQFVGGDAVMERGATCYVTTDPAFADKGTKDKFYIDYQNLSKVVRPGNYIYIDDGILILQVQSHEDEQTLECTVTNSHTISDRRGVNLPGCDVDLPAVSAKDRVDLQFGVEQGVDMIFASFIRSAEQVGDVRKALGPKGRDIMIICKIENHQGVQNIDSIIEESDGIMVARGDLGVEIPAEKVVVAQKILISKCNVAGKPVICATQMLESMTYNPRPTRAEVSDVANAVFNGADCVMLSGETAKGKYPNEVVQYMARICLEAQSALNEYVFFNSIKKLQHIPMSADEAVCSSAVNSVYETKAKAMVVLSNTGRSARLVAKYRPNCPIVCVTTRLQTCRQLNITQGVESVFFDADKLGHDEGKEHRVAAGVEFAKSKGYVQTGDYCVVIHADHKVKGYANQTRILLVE
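Screened at intermediate enzyme activity to detect both inhibitors and activators: LmPK at 0.1 nM, with a 0.5 nM enzyme column as activation reference. PEP 0.5 mM, ADP 0.1 mM; ATP detected by luminescence after 1 h.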
RE007 growth inh: qHTS Assay for Inhibitors of the HIV-1 protein Vpr. S. pombe RE007 Vpr strain, BacTiter-Glo ATP luminescence, 24 h. Potency, µM (titrated, usually from 92.2 µM), without a hit: at the top dose activity change, negative = less growth, most hits filed as inhibitors. 360,000 tested, 0.21% active; active = well fitted falling curve with a large enough effect; inconclusive = small, poorly fitted or top-dose-only effect; inactive = no such curve, though single readings can be large or run the other way; also: potency is read from the fitted curve at half-maximal effect; % is scaled to controls: 0 for no effect and ±100 for the full control effect; nearly all actives have a fitted effect of over 50% in size
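Fission yeast strain RE007, carrying one chromosomally integrated HIV-1 vpr copy, was seeded at OD 0.01 in PMG+AL medium with 23 nL pinned compound. After 24 h at 30 °C and 99% humidity, viability was read by BacTiter-Glo luminescence.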
Cycloheximide cs: Cycloheximide Counterscreen for Small Molecule Inhibitors of Shiga Toxin; cell reporter, cycloheximide protein synthesis inhibition counterscreen; max response, %; 300,000 tested, 12% active; AID 2314, 2010; in the data active = max response mostly above about 13%, no sharp cut-off; inactive = mostly below about 14%; also: read at 38.3 µM for the half of the compounds with a filed dose; 0% is about no effect
Shiga inhibitor: A qHTS for Small Molecule Inhibitors of Shiga Toxin. Vero cells, Shiga toxin protein synthesis inhibition reporter. inhibition, % at 38.7 µM. 290,000 tested, 9.2% active. AID 2315, 2010; in the data active = inhibition mostly above about 28%, no sharp cut-off; inactive = mostly below about 43%; also: 0% is about no effect
Active calls of the source: *; ? = inconclusive; . = not tested or not shown; [ ] = dose if it differs, or a comment. Many of the other results were omitted from the sample, so hits are more common in it than they were. Unless noted, calls follow the shape of the dose curve; as a rule, active = well fitted curve in the direction sought with a large enough effect; inconclusive = small, poorly fitted or top-dose-only effect, or another doubt; inactive = no such curve, though single readings can be large; an effect the other way counts as inactive or inconclusive.

SMILES	TbPYK inhibitor	FBPA Giardia inh	LmPK inhibitor	RE007 growth inh	Cycloheximide cs	Shiga inhibitor
CC(C)Oc1ccc(C2CC(=O)N(c3ccccc3)C2=O)cc1 (configuration not stated)	-11%	-3%	4%	6%	20*	44
Cn1ccnc1SCC(=O)c1ccc2ccccc2c1	-12%	-8%	-3%	-18%	39*	88*
COC(=O)c1ccc(N2C(=O)CC(N3CCOCC3)C2=O)cc1 (configuration not stated)	7%	-2%	1%	28µM*	-3	-16
CC(=O)N=Cc1c(C)c(C#N)c(=O)n(C)c1O	1%	8.9µM*	1%	-3%	2	-6
O=[N+]([O-])c1ccc2c(c1)nnn2-c1ccccc1	1%	-19%	-2%	10%	-2	22
O=C(CSc1ccc(-c2ccccc2)nn1)Nc1ccc2c(c1)OCCO2	3%	-6%	-1%	-15%	79*	74*
O=c1cccc2n1Cc1cc3ccccc3nc1-2	-6%	0%	-29%	-6%	39*	38*
COc1ccc(NC(=O)C2CCC(CNS(=O)(=O)c3ccc4c(c3)C(C)(C)C(=O)N4C)CC2)cc1 (configuration not stated)	-1%	.	.	.	.	.
O=C(NCCOc1ccccc1)c1cncc(Br)c1	7%	4%	9%	0%	45*	78*
Cc1ccc(C(=O)N/N=C\c2ccc3c(c2)OCO3)cn1	-14%	6%	0%	-19%	17	28
Cc1cc(C2=NNC(=NC3CCCCC3)SC2)c(C)n1-c1c(C)n(C)n(-c2ccccc2)c1=O	-3%	-6%	3%	-21%	-2	-8
N#Cc1cnn2c(=O)[nH]cnc12	3%	.	.	-7%	.	.
C=CCn1c(-c2cc(OC)cc(OC)c2)n[nH]c1=S	?	-5%	?	-1%	-5	-5
CCOC(=O)c1cnc(SCc2ccccc2)nc1N	7%	3%	-7%	-6%	47*	109*
CC(=O)N(C(C)=O)C1=C(C#N)C2(CCCCC2)Cc2ccccc21	-1%	.	1%	23%	1	-11
CC1(C)OC(=O)C(=NNc2ccccc2C(=O)O)C(=O)O1	5%	-21%	-4%	8%	-1	-5
Cn1ccnc1SCC(=O)Nc1ccc2ccccc2c1	3%	0%	-5%	-4%	42*	48*
NS(=O)(=O)c1cccc(NC(=O)CCSc2ccccc2Cl)c1	3%	0%	0%	10%	61*	68*
COc1ccc(CCC(=O)N2CCCc3ccccc32)cc1	-4%	1%	-4%	12%	16	-21
O=C(CCC1CCCNC1)c1ccccc1 (configuration not stated)	.	?	-7%	.	1	-3
COc1cc(O)sc1C=Nc1ccc(Cl)cc1	-9%	-10%	10%	-3%	31*	42*
O=S1(=O)N=C(N/N=C/c2ccco2)c2ccccc21	1%	?	10%[11.5 µM]	9%	6	27
CC1=NN(c2nc(-c3ccc(F)cc3)cs2)C(=O)C1	-5%	0%	-1%	-21%	-1	-15
CC(/C=N/NC(=O)CSc1nc(C)cc(C)n1)=C\c1ccccc1	-4%	2%	-1%	9%	-5	-11
Nc1c(-c2ccccn2)cnn1-c1nc(-c2ccc(F)cc2)cs1	5%	0%	6%	-8%	44*	54
SMILES	TbPYK inhibitor	FBPA Giardia inh	LmPK inhibitor	RE007 growth inh	Cycloheximide cs	Shiga inhibitor
O=C(NCc1ccc(F)cc1)N1CCc2ccccc2C1	1%	2%	-6%	29%	36*	69
CCCCOC(=O)/C(=C/C=C/c1ccccc1)NC(=O)c1ccccc1	3%	1%	5%	7%	49*	41
CCc1nc2ccc(C(=O)Nc3cc(-c4ccccc4)ccc3OC)cn2c1N(C)Cc1nccs1	4%	.	.	-3%	.	.
O=C(CSc1nnc(C2COc3ccccc3O2)o1)N1CCCC1 (configuration not stated)	-20%	-2%	1%	6%	47*	52*
O=C(CSc1nc2cc(Cl)ccc2o1)NC1CC1	1%	.	.	7%	.	.
O=C(N/N=C/c1cccnc1)c1cccs1	-7%	-4%	-9%	1%	38*	75*
CCC(=O)NCCc1nc2cc(NC(=O)c3ccc(Cl)cc3)ccc2n1C	11%	1%	-2%	-6%	52*	64*
Cc1sc(N/N=C/c2ccco2)nc1-c1ccccc1	-1%	-11%	3%	-9%	27*	91*
COCCCn1c(-c2ccco2)nc2ccccc2c1=O	-20%	8%	3%	4%	1	-25
C[C@H](CO)N1C[C@H](C)[C@@H](CN(C)S(=O)(=O)c2ccc(-n3cccn3)cc2)OCc2cn(nn2)CCCC1=O	5%	.	.	7%	.	.
O=C(Nc1ccccc1)N1CCCC2CCCCC21 (configuration not stated)	-8%	-5%	-1%	9%	45*	94*
O=C(CCC(=O)N1CCN(c2cccc(Cl)c2)CC1)c1cccs1	-1%	.	.	-1%	.	.
O=C(Nc1ccc(S(=O)(=O)N2CCCCCC2)cc1)c1[nH]ncc1[N+](=O)[O-]	.	.	5%	.	28*	56*
Cc1ccc(N=c2c([N+](=O)[O-])nn(-c3ccc4c(c3)OCCO4)n2O)cc1F	-6%	-1%	12%	11%	33*	141*
Cc1ccc(Nc2ccc(NCc3ccccc3)nn2)cc1C	-3%	1%	-5%	-9%	33*	68*
C/C(=N\NC(=O)C1CCCC1)c1ccc(Cl)cc1	4%	.	1%	0%	41*	52*
CC1C(=O)O[C@@H]2C[C@@H](C)[C@@H]3CCC(=O)[C@@]3(C)[C@@H](O)[C@H]12 (some centres not stated)	0%	8%	-5%	-6%	3	-9
Oc1cc(O)c2c(c1)O[C@H](c1ccc(O)c(O)c1)[C@@H](O)C2	0%	-5%	-2%	0%[18.4 µM]	-6	-11
COc1ccc(/C=C/c2nc3ccccc3c(=O)o2)cc1	-25%	-1%	-14%	-10%	-6	-4
Cc1cc(CN(C)C(=O)c2cc(COc3ccc(F)cc3Cl)on2)n[nH]1	7%	-1%	3%	-2%	33*	117*
Fc1ccc(-c2csc(-c3ccncc3)n2)cc1	0%	3%	-15%	-11%	31*	49*
c1cnc2ccc(-c3ccc4ncccc4c3)cc2c1	-4%	5%	1%	-31%	27*	.
S=C(NCCc1ccccc1)NN=C1CCCCCC1	0%	-8%	2%	36%	54*	78*
COc1ccc(OC)c2sc(N(Cc3cccnc3)C(C)=O)nc12	0%[15.4 µM]	.	.	.	.	.
